# Measured values as given in the supplement of paper PMC8728848.
# Shown is part of a subset that was picked to be rich in the strongest signals.
# Legend:
# Assay in all cases: glycan array binding signal (z-score within array); higher = stronger binding
# Settings in all cases: glycan notation: IUPAC condensed, linker removed
# [1] = molecular target: Fuc(a1-2)Gal(b1-3)GalNAc(b1-4)[Neu5Ac(a2-3)]Gal(b1-4)Glc
# Outline: (§1)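 The binding signal is a Z-score computed within each array and averaged over linkers. Arrays of the same protein sequence at different concentrations or buffers were also averaged together. Data originate from 3228 arrays in the Consortium for Functional Glycomics database, kept only where the protein sequence was available.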
# [2] = molecular target: Fuc(a1-2)Gal(b1-3)[Fuc(a1-4)]GlcNAc
# Outline: as §1
# [3] = molecular target: Fuc(a1-2)Gal(b1-4)GlcNAc(b1-2)[Fuc(a1-2)Gal(b1-4)GlcNAc(b1-4)]Man(a1-3)[Fuc(a1-2)Gal(b1-4)GlcNAc(b1-2)Man(a1-6)]Man(b1-4)GlcNAc(b1-4)GlcNAc
# Outline: as §1
# [4] = molecular target: Fuc(a1-2)Gal(b1-4)[Fuc(a1-3)]GlcNAc(b1-3)Gal(b1-4)[Fuc(a1-3)]GlcNAc
# Outline: as §1
# [5] = molecular target: Fuc(a1-2)Gal3S(b1-4)GlcNAc
# Outline: as §1
# [6] = molecular target: Fuc(a1-2)[Gal(a1-3)]Gal(b1-4)[Fuc(a1-3)]GlcNAc(b1-3)GalNAc
# Outline: as §1
# [7] = molecular target: Fuc(a1-2)[GalNAc(a1-3)]Gal(b1-3)GlcNAc(b1-2)Man(a1-3)[Fuc(a1-2)[GalNAc(a1-3)]Gal(b1-3)GlcNAc(b1-2)Man(a1-6)]Man(b1-4)GlcNAc(b1-4)[Fuc(a1-6)]GlcNAc
# Outline: as §1
# Gal(a1-2)Gal = molecular target: Gal(a1-2)Gal
# Outline: as §1
# [8] = molecular target: Gal(a1-3)Gal(b1-3)[Fuc(a1-4)]GlcNAc(b1-2)Man(a1-3)[Gal(a1-3)Gal(b1-3)[Fuc(a1-4)]GlcNAc(b1-2)Man(a1-6)]Man(b1-4)GlcNAc(b1-4)GlcNAc
# Outline: as §1
# Gal(a1-3)Gal(b1-4)GlcNAc = molecular target: Gal(a1-3)Gal(b1-4)GlcNAc
# Outline: as §1
# Gal(a1-4)Gal(b1-4)GlcNAc = molecular target: Gal(a1-4)Gal(b1-4)GlcNAc
# Outline: as §1
# [9] = molecular target: Gal(b1-3)GlcNAc(b1-2)Man(a1-3)[GlcNAc(b1-4)][Gal(b1-3)GlcNAc(b1-2)Man(a1-6)]Man(b1-4)GlcNAc(b1-4)GlcNAc
# Outline: as §1
# [10] = molecular target: Gal(b1-3)GlcNAc(b1-3)Gal(b1-4)[Fuc(a1-3)]GlcNAc
# Outline: as §1
# [11] = molecular target: Gal(b1-4)GlcNAc(b1-2)Man(a1-6)[GlcNAc(b1-2)Man(a1-3)]Man(b1-4)GlcNAc(b1-4)GlcNAc
# Outline: as §1
# [12] = molecular target: Gal(b1-4)GlcNAc(b1-3)Gal(b1-4)GlcNAc(b1-2)[Gal(b1-4)GlcNAc(b1-3)Gal(b1-4)GlcNAc(b1-6)]Man(a1-6)[Gal(b1-4)GlcNAc(b1-3)Gal(b1-4)GlcNAc(b1-2)Man(a1-3)]Man(b1-4)GlcNAc(b1-4)GlcNAc
# Outline: as §1
# [13] = molecular target: Gal(b1-4)GlcNAc(b1-3)Gal(b1-4)GlcNAc(b1-3)Gal(b1-4)GlcNAc(b1-3)Gal(b1-4)GlcNAc(b1-2)Man(a1-3)[Gal(b1-4)GlcNAc(b1-3)Gal(b1-4)GlcNAc(b1-3)Gal(b1-4)GlcNAc(b1-3)Gal(b1-4)GlcNAc(b1-2)Man(a1-6)]Man(b1-4)GlcNAc(b1-4)[Fuc(a1-6)]GlcNAc
# Outline: as §1
# [14] = molecular target: Gal(b1-4)GlcNAc(b1-3)Gal(b1-4)GlcNAc(b1-3)Gal(b1-4)GlcNAc(b1-3)Gal(b1-4)GlcNAc(b1-3)Gal(b1-4)GlcNAc(b1-2)Man(a1-3)[Gal(b1-4)GlcNAc(b1-3)Gal(b1-4)GlcNAc(b1-3)Gal(b1-4)GlcNAc(b1-3)Gal(b1-4)GlcNAc(b1-3)Gal(b1-4)GlcNAc(b1-2)Man(a1-6)]Man(b1-4)GlcNAc(b1-4)[Fuc(a1-6)]GlcNAc
# Outline: as §1
# [15] = molecular target: Gal(b1-4)GlcNAc(b1-3)Gal(b1-4)GlcNAc(b1-3)Gal(b1-4)GlcNAc(b1-3)Gal(b1-4)GlcNAc(b1-3)Gal(b1-4)GlcNAc(b1-2)[Gal(b1-4)GlcNAc(b1-3)Gal(b1-4)GlcNAc(b1-3)Gal(b1-4)GlcNAc(b1-3)Gal(b1-4)GlcNAc(b1-3)Gal(b1-4)GlcNAc(b1-6)]Man(a1-6)[Gal(b1-4)GlcNAc(b1-3)Gal(b1-4)GlcNAc(b1-3)Gal(b1-4)GlcNAc(b1-3)Gal(b1-4)GlcNAc(b1-3)Gal(b1-4)GlcNAc(b1-2)Man(a1-3)]Man(b1-4)GlcNAc(b1-4)[Fuc(a1-6)]GlcNAc
# Outline: as §1
# [16] = molecular target: Gal(b1-4)GlcNAc(b1-6)GalNAc
# Outline: as §1
# Gal(b1-4)GlcNAc6P = molecular target: Gal(b1-4)GlcNAc6P
# Outline: as §1
# Gal3S(b1-3)GalNAc = molecular target: Gal3S(b1-3)GalNAc
# Outline: as §1
# [17] = molecular target: GalNAc(a1-3)GalNAc(b1-3)Gal(a1-4)Gal(b1-4)Glc
# Outline: as §1
# [18] = molecular target: GalNAc(b1-4)GlcNAc(b1-2)Man(a1-3)[GalNAc(b1-4)GlcNAc(b1-2)Man(a1-6)]Man(b1-4)GlcNAc(b1-4)GlcNAc
# Outline: as §1
# GalNAc3S(b1-4)GlcNAc3S = molecular target: GalNAc3S(b1-4)GlcNAc3S
# Outline: as §1
# Glc(a1-6)Glc(a1-6)Glc = molecular target: Glc(a1-6)Glc(a1-6)Glc
# Outline: as §1
# Glc(b1-4)Glc = molecular target: Glc(b1-4)Glc
# Outline: as §1
# [19] = molecular target: GlcNAc(a1-4)Gal(b1-4)GlcNAc(b1-3)Gal(b1-4)GlcNAc
# Outline: as §1
# [20] = molecular target: GlcNAc(a1-4)Gal(b1-4)GlcNAc(b1-3)Gal(b1-4)GlcNAc(b1-3)Gal(b1-4)GlcNAc
# Outline: as §1
# [21] = molecular target: GlcNAc(b1-3)Gal(b1-4)GlcNAc(b1-3)Gal(b1-4)GlcNAc(b1-2)Man(a1-3)[GlcNAc(b1-3)Gal(b1-4)GlcNAc(b1-3)Gal(b1-4)GlcNAc(b1-2)Man(a1-6)]Man(b1-4)GlcNAc(b1-4)[Fuc(a1-6)]GlcNAc
# Outline: as §1
# [22] = molecular target: GlcNAc(b1-3)Gal(b1-4)GlcNAc(b1-3)Gal(b1-4)GlcNAc(b1-3)Gal(b1-4)GlcNAc(b1-3)Gal(b1-4)GlcNAc(b1-2)Man(a1-3)[GlcNAc(b1-3)Gal(b1-4)GlcNAc(b1-3)Gal(b1-4)GlcNAc(b1-3)Gal(b1-4)GlcNAc(b1-3)Gal(b1-4)GlcNAc(b1-2)Man(a1-6)]Man(b1-4)GlcNAc(b1-4)GlcNAc
# Outline: as §1
# GlcNAc(b1-3)Man = molecular target: GlcNAc(b1-3)Man
# Outline: as §1
# [23] = molecular target: GlcNAc(b1-6)Gal(b1-4)GlcNAc
# Outline: as §1
# Kdn(a2-3)Gal(b1-4)Glc = molecular target: Kdn(a2-3)Gal(b1-4)Glc
# Outline: as §1
# Kdn(a2-3)Gal(b1-4)GlcNAc = molecular target: Kdn(a2-3)Gal(b1-4)GlcNAc
# Outline: as §1
# [24] = molecular target: Man(a1-3)[Man(a1-6)]Man(b1-4)GlcNAc(b1-4)GlcNAc
# Outline: as §1
# Man(b1-4)GlcNAc = molecular target: Man(b1-4)GlcNAc
# Outline: as §1
# Neu5Ac(a2-3)Gal = molecular target: Neu5Ac(a2-3)Gal
# Outline: as §1
# [25] = molecular target: Neu5Ac(a2-3)Gal(b1-3)[Fuc(a1-4)]GlcNAc
# Outline: as §1
# [26] = molecular target: Neu5Ac(a2-3)Gal(b1-3)[Fuc(a1-4)]GlcNAc(b1-3)Gal(b1-3)[Fuc(a1-4)]GlcNAc
# Outline: as §1
# [27] = molecular target: Neu5Ac(a2-3)Gal(b1-3)[GlcNAc(b1-6)]GalNAc
# Outline: as §1
# [28] = molecular target: Neu5Ac(a2-3)Gal(b1-4)GlcNAc
# Outline: as §1
# [29] = molecular target: Neu5Ac(a2-3)Gal(b1-4)GlcNAc(b1-6)[Neu5Ac(a2-3)Gal(b1-3)]GalNAc
# Outline: as §1
# [30] = molecular target: Neu5Ac(a2-6)Gal(b1-4)GlcNAc(b1-2)Man(a1-3)[Neu5Ac(a2-6)Gal(b1-4)GlcNAc(b1-2)Man(a1-6)]Man(b1-4)GlcNAc(b1-4)[Fuc(a1-6)]GlcNAc
# Outline: as §1
# [31] = molecular target: Neu5Ac(a2-6)Gal(b1-4)GlcNAc(b1-2)Man(a1-6)[GlcNAc(b1-2)Man(a1-3)]Man(b1-4)GlcNAc(b1-4)GlcNAc
# Outline: as §1
# [32] = molecular target: Neu5Ac(a2-6)Gal(b1-4)GlcNAc(b1-3)Gal(b1-4)GlcNAc(b1-2)Man(a1-3)[Neu5Ac(a2-6)Gal(b1-4)GlcNAc(b1-3)Gal(b1-4)GlcNAc(b1-2)Man(a1-6)]GalNAc
# Outline: as §1
# [33] = molecular target: Neu5Ac(a2-6)Gal(b1-4)GlcNAc(b1-3)Gal(b1-4)GlcNAc(b1-6)[Gal(b1-3)]GalNAc
# Outline: as §1
# [34] = molecular target: Neu5Ac(a2-8)Neu5Ac(a2-8)Neu5Ac
# Outline: as §1
# [35] = molecular target: Neu5Ac9Ac(a2-3)Gal(b1-3)GlcNAc
# Outline: as §1
# [36] = molecular target: Neu5Gc(a2-3)Gal(b1-4)GlcNAc
# Outline: as §1
# [37] = molecular target: Neu5Gc(a2-6)Gal(b1-4)GlcNAc
# Outline: as §1
binder,measurement,setting,value
"LICBM33A (Lactococcus lactis), Q9CE94 (protein) MKKLLTGLLVAAGLLSVSLLIKTDTVSAHGYVQSPPARGYQGQLDSQSLGWTAAFNIYGNVISNPQSLEAPKGFPECGPADGRIASANGGLGQIGDFVLDNQTSSRWKKTSISTGSNIFTWKYTAPHKTTKWHYYMTKTGWDQNAPLKHSELELIGTINHDGSPATNNLSHTINIPTDRSGYHIVLAVWDVADTSNAFYNVIDINVNNKNASSQVFGPFL",glycan array binding signal (z-score),[1],-0.276
same,glycan array binding signal (z-score),[2],-0.377
same,glycan array binding signal (z-score),[3],6.68
same,glycan array binding signal (z-score),[4],-0.587
same,glycan array binding signal (z-score),[5],3.62
same,glycan array binding signal (z-score),[6],-1.52
same,glycan array binding signal (z-score),[7],-0.211
same,glycan array binding signal (z-score),Gal(a1-2)Gal,-0.28
same,glycan array binding signal (z-score),[8],-0.268
same,glycan array binding signal (z-score),Gal(a1-3)Gal(b1-4)GlcNAc,-0.436
same,glycan array binding signal (z-score),Gal(a1-4)Gal(b1-4)GlcNAc,0.111
same,glycan array binding signal (z-score),[9],-0.473
same,glycan array binding signal (z-score),[10],-0.324
same,glycan array binding signal (z-score),[11],-0.512
same,glycan array binding signal (z-score),[12],0.114
same,glycan array binding signal (z-score),[13],4.11
same,glycan array binding signal (z-score),[14],6.2
same,glycan array binding signal (z-score),[15],6.18
same,glycan array binding signal (z-score),[16],-0.959
same,glycan array binding signal (z-score),Gal(b1-4)GlcNAc6P,0.236
same,glycan array binding signal (z-score),Gal3S(b1-3)GalNAc,-0.215
same,glycan array binding signal (z-score),[17],-0.96
same,glycan array binding signal (z-score),[18],-0.578
same,glycan array binding signal (z-score),GalNAc3S(b1-4)GlcNAc3S,-0.284
same,glycan array binding signal (z-score),Glc(a1-6)Glc(a1-6)Glc,0.839
same,glycan array binding signal (z-score),Glc(b1-4)Glc,-0.321
same,glycan array binding signal (z-score),[19],-0.4
same,glycan array binding signal (z-score),[20],-0.457
same,glycan array binding signal (z-score),[21],-0.307
same,glycan array binding signal (z-score),[22],4.98
same,glycan array binding signal (z-score),GlcNAc(b1-3)Man,0.023
same,glycan array binding signal (z-score),[23],-0.043
same,glycan array binding signal (z-score),Kdn(a2-3)Gal(b1-4)Glc,0.82
same,glycan array binding signal (z-score),Kdn(a2-3)Gal(b1-4)GlcNAc,-0.667
same,glycan array binding signal (z-score),[24],0.527
same,glycan array binding signal (z-score),Man(b1-4)GlcNAc,-0.147
same,glycan array binding signal (z-score),Neu5Ac(a2-3)Gal,0.406
same,glycan array binding signal (z-score),[25],3.52
same,glycan array binding signal (z-score),[26],3.37
same,glycan array binding signal (z-score),[27],1.55
same,glycan array binding signal (z-score),[28],0.435
same,glycan array binding signal (z-score),[29],-0.471
same,glycan array binding signal (z-score),[30],4.31
same,glycan array binding signal (z-score),[31],4.26
same,glycan array binding signal (z-score),[32],4.82
same,glycan array binding signal (z-score),[33],-0.512
same,glycan array binding signal (z-score),[34],-0.117
same,glycan array binding signal (z-score),[35],0.017
same,glycan array binding signal (z-score),[36],-0.141
same,glycan array binding signal (z-score),[37],-0.606
